# From PubChem BioAssay (Tox21)
# Results filed as inconclusive are left out. Unmarked numbers belong to inactive results. The source made the active and inactive calls. Unless noted, the call rests on the fitted dose curve; in most records, active means well fitted cell-killing curve with a large enough effect in the repeat runs; inconclusive means weak or mixed curves; inactive means flat fitted curve, though single readings scatter.
# Assay: qHTS assay to identify small molecule agonists of the progesterone receptor (PR) signaling pathway - cell viability counter screen (AID 1346799; calls by dose curve; further: nearly all actives have a fitted effect of over 45% in size; further: potency means the concentration at half of the fitted maximal effect)
# Settings: PR-UAS-bla HEK293T viability, CellTiter-Glo luminescence, 16 h; series mostly up to 92.4 µM; activity change, negative = cytotoxicity: at the top concentration
# How it was run: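 Viability was scored by ATP luminescence (CellTiter-Glo, 30 min, room temperature) in the same wells used for the reporter readout, after 16 hr compound exposure of PR-UAS-bla HEK293T cells.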
# On the % scale 0 is the no-effect control and ±100 the full control effect.
SMILES,"activity change, negative = cytotoxicity",Potency
O=C(O)c1ccc(S(=O)(=O)O)cc1C(=O)O,-2.8%,
OCCNCc1ccccc1,-9.99%,
CCOCC(O)COc1ccc(NC(=O)CC[S+](C)C)cc1 (stereo not drawn),44.4% [at 42.5 µM],
CC(=O)c1cccc([N+](=O)[O-])c1,7.63%,
CCCCC1=NC2(CCCC2)C(=O)N1Cc1ccc(-c2ccccc2-c2nn[nH]n2)cc1,-17.4% [at 42.5 µM],
CCCCCCCN,-4.48%,
CC(CC=O)c1ccccc1 (stereo not drawn),-9.08%,
CCOC(=O)C(=O)CCc1ccccc1,0.711% [at 42.5 µM],
C[N+](C)(C)CCOC(=O)CCC(=O)OCC[N+](C)(C)C,5.53% [at 42.5 µM],
CCCCCCCCO[C@@H]1O[C@H](CO)[C@@H](O)[C@H](O)[C@H]1O,-11.9%,
CCOC(=O)Cc1cccc2ccccc12,5.9%,
CCO[C@H](Cc1ccc(OCCc2ccc(OS(C)(=O)=O)cc2)cc1)C(=O)O,-17.3% [at 42.5 µM],
Cc1cc(C(=O)O)ccc1[N+](=O)[O-],-3.97%,
CCN(CC)CCNC(=O)c1cc(Br)c(N)cc1OC,-9.63% [at 42.5 µM],
OC[C@H]1O[C@@H](OCCc2ccc(O)cc2)[C@H](O)[C@@H](O)[C@@H]1O,6.44% [at 42.5 µM],
C=CCOc1ccccc1OCC(O)CNC(C)C (stereo not drawn),-3.78% [at 42.5 µM],
CCOC(=O)c1cccnc1,-2.52% [at 42.5 µM],
NCC(=O)O,27.9% [at 19 µM],
CN1Cc2cc(C(=O)N3CCC(C4CCNCC4)CC3)ccc2NC(CC(=O)O)C1=O (stereo not drawn),8.71% [at 42.5 µM],
Cc1[nH]c(C)c(Cl)c(=O)c1Cl,5.96% [at 19 µM],
O=C(O)CNCC(=O)O,20.3% [at 8.39 µM],
O=C(CS)Nc1ccccc1,-14.1% [at 42.5 µM],
NCC(=O)CCC(=O)O,7.3% [at 42.5 µM],
Cc1ncc(CO)c(C=O)c1O,-4.14% [at 42.5 µM],
CCOc1ccc(O)cc1,3.31%,
NCCCN1CCOCC1,-10.3%,
CCCCCCCCCCCCCCCCOS(=O)(=O)O,,18.8 µM (active)
NCc1ccccc1Sc1ccccc1CO,2.24% [at 42.5 µM],

# Assay: qHTS assay to identify small molecule antagonists of the TGF-beta/Smad signaling pathway - cell viability counter screen (AID 1346824); further: nearly all actives have a fitted effect of over 50% in size
# Settings: SBE-bla HEK293T viability, CellTiter-Glo luminescence; series mostly up to 76.8 µM; viability change, negative = cytotoxic: at the top concentration
# How it was run: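 Cytotoxicity counter-screen run in the same wells as the beta-lactamase Smad reporter read: CellTiter-Glo luminescence after 30 min at room temperature. HEK 293T SBE-bla cells had 5 hr compound exposure at 37 C with TGF-beta1 (0.25 ng/mL stock).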
row,SMILES,"viability change, negative = cytotoxic"
1,COc1ccnc(CS(=O)c2nc3ccc(OC(F)F)cc3[nH]2)c1OC (stereo not drawn),-6.47% [at 35.3 µM]
2,COS(=O)(=O)C(F)(F)F,-0.494%
3,OCCNCc1ccccc1,1.3%
4,CCOCC(O)COc1ccc(NC(=O)CC[S+](C)C)cc1 (stereo not drawn),-9.62% [at 35.3 µM]
5,CC(=O)c1cccc([N+](=O)[O-])c1,-15.6%
6,CCCCCCCN,7.7%
7,CC(CC=O)c1ccccc1 (stereo not drawn),2.14%
8,CCOC(=O)C(=O)CCc1ccccc1,0.0332% [at 35.3 µM]
9,CCCCCCCCO[C@@H]1O[C@H](CO)[C@@H](O)[C@H](O)[C@H]1O,0.994%
10,c1cc(CCCc2ccncc2)ccn1,-5.13%
11,CCOC(=O)Cc1cccc2ccccc12,1.89%
12,CCO[C@H](Cc1ccc(OCCc2ccc(OS(C)(=O)=O)cc2)cc1)C(=O)O,10.2% [at 35.3 µM]
13,CCN(CC)CCNC(=O)c1cc(Br)c(N)cc1OC,-1.11% [at 35.3 µM]
14,OC[C@H]1O[C@@H](OCCc2ccc(O)cc2)[C@H](O)[C@@H](O)[C@@H]1O,-3.08% [at 35.3 µM]
15,C=C1[C@H]2CC[C@@H]3[C@H]2C(C)(C)CCC[C@]13C,-0.248%
16,C=CCOc1ccccc1OCC(O)CNC(C)C (stereo not drawn),-5.87% [at 35.3 µM]
17,CCOC(=O)c1cccnc1,2.6% [at 35.3 µM]
18,NCC(=O)O,-5.27% [at 15.8 µM]
19,CN1Cc2cc(C(=O)N3CCC(C4CCNCC4)CC3)ccc2NC(CC(=O)O)C1=O (stereo not drawn),-17.3% [at 35.3 µM]
20,CCN(CC)CCOC(=O)C(c1ccccc1)C1CCCCC1 (stereo not drawn),-17.9% [at 35.3 µM]
21,O=C1C(O)=C(O)C(=O)C(O)=C1O,3.43% [at 35.3 µM]
22,Cc1[nH]c(C)c(Cl)c(=O)c1Cl,5.33% [at 15.8 µM]
23,O=C(O)CNCC(=O)O,10.5% [at 6.97 µM]
24,NCC(=O)CCC(=O)O,-14.6% [at 35.3 µM]
25,Cc1ncc(CO)c(C=O)c1O,-1.08% [at 35.3 µM]
26,O=C1CCCCCCCCCCCC(=O)OCCO1,-2.01%
27,CCOc1ccc(O)cc1,-2.96%
28,NCCCN1CCOCC1,7.3%
29,CCCCCCCCCCCCCCCCOS(=O)(=O)O,-7.88% [at 35.3 µM]
30,NCc1ccccc1Sc1ccccc1CO,4.28% [at 35.3 µM]
